# Experimental data reported in publication PMC7862700, “An all-to-all approach to the identification of sequence-specific readers for epigenetic DNA modifications on cytosine”.
# What was measured:
# Experiment in all cases: DAPPL (digital affinity profiling via proximity ligation, sequencing); 10 mM Tris-HCl pH 7.5, 50 mM NaCl, 1 mM DTT, 4% glycerol, room temperature, 30 min; GST-TFs on glutathione beads, 16-mer random dsDNA library, 0.1% formaldehyde crosslink after washing; high values mean tight binding
# [1] = biological target: T1, FLI1 (Homo sapiens, UniProt Q01543 1-452); settings: protein: recombinant; tags: N-terminal GST; dsDNA, one strand shown
# T1 sequence: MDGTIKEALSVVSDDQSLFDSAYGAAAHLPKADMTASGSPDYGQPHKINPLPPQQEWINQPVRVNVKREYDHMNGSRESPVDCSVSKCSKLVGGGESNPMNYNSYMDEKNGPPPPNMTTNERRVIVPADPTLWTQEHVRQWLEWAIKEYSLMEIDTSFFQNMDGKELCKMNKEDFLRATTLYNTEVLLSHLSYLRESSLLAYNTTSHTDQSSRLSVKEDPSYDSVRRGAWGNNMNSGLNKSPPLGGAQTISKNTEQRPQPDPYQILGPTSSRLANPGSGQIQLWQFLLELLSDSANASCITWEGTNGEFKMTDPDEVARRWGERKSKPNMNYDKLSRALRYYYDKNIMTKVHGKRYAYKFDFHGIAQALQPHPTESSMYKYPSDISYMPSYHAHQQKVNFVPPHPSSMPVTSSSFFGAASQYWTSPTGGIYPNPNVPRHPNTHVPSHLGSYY
# Outline: (§1)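 Binding signal is given per hexamer as its read frequency for a factor divided by its frequency in the tag-only sample. GST-fused human transcription factors were expressed in yeast, captured on glutathione beads, barcoded with DNA and pooled with that sample, then incubated with 200 nmole of a 16-mer random double-stranded DNA library in Tris/NaCl/DTT/glycerol buffer for 30 min at room temperature. The pools were then washed, crosslinked, proximity-ligated, amplified by PCR and sequenced on an Illumina NextSeq500.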
# [2] = biological target: T2, ELK1 (Homo sapiens, UniProt P19419 1-428); settings: protein: recombinant; tags: N-terminal GST; dsDNA, one strand shown
# T2 sequence: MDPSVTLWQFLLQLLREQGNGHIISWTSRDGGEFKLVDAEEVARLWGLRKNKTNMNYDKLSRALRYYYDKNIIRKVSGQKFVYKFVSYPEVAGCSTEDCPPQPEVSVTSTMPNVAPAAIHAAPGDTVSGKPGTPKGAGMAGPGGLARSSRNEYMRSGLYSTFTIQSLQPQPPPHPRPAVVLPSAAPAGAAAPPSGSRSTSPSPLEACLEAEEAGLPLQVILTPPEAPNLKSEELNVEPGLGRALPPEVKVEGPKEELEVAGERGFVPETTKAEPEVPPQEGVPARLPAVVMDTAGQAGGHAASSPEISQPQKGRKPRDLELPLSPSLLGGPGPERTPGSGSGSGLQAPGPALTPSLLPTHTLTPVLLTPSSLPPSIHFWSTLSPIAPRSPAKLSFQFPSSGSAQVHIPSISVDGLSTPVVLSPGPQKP
# Outline: as §1
# [3] = biological target: T3, GABPA (Homo sapiens, UniProt Q06546 1-454); settings: protein: recombinant; tags: N-terminal GST; dsDNA, one strand shown
# T3 sequence: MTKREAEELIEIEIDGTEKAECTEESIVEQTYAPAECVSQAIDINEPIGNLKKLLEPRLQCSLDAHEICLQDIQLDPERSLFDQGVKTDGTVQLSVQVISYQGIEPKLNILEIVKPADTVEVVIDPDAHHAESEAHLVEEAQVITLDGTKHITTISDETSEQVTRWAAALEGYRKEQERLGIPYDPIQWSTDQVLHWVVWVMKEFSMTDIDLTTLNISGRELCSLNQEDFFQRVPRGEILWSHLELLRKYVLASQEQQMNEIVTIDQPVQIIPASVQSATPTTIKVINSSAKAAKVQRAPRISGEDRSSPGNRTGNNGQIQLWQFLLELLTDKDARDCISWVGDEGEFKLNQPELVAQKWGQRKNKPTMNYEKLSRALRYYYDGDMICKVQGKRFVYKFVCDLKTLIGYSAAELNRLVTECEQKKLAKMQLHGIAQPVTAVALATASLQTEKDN
# Outline: as §1
# [4] = biological target: T4, ERG (Homo sapiens, UniProt P11308 1-479); settings: protein: recombinant; tags: N-terminal GST; dsDNA, one strand shown
# T4 sequence: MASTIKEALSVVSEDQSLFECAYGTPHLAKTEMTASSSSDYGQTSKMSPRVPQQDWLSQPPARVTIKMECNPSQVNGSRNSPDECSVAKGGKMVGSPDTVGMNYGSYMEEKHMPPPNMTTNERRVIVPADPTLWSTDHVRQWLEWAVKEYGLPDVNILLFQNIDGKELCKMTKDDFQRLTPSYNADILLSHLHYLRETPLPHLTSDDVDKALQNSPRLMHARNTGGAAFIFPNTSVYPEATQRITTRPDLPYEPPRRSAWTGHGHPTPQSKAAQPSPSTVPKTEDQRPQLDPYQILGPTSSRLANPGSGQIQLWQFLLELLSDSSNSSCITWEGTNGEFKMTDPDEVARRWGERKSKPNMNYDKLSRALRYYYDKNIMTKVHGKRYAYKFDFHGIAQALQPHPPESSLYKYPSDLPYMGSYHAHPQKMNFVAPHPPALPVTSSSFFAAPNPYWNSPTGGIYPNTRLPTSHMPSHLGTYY
# Outline: as §1
# [5] = biological target: ELF1 (Homo sapiens, UniProt P32519 1-619); settings: protein: recombinant; tags: N-terminal GST; dsDNA, one strand shown
# ELF1, sequence (P32519 whole entry): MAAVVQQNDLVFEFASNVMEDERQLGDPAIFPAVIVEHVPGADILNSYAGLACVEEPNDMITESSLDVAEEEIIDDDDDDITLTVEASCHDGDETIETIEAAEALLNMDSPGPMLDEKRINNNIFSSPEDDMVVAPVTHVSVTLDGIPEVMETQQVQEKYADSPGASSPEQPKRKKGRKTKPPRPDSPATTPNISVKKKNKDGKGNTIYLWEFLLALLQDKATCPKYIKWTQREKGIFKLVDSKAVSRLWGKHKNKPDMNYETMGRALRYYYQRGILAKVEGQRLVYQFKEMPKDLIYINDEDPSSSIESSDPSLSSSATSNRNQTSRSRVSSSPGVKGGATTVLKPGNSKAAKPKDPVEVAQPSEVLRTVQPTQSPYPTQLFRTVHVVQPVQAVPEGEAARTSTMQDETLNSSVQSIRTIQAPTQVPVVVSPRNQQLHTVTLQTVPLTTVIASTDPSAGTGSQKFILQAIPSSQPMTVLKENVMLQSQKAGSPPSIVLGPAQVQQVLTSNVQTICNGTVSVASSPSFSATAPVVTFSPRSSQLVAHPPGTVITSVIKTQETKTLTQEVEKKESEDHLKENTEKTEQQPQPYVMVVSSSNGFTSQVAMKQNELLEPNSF
# Outline: as §1
# [6] = biological target: T5, EHF (Homo sapiens, UniProt Q9NZC4 1-300); settings: protein: recombinant; tags: N-terminal GST; dsDNA, one strand shown
# T5 sequence: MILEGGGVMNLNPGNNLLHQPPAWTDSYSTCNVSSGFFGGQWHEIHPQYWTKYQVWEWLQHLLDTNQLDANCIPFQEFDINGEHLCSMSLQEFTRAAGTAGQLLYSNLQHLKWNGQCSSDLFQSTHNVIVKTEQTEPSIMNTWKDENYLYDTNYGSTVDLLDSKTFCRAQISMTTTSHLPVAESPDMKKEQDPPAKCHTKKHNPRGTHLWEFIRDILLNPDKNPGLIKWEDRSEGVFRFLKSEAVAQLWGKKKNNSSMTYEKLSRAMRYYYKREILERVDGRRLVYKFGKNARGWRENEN
# Outline: as §1
# [7] = biological target: SPI1 (Homo sapiens, UniProt P17947 1-270); settings: protein: recombinant; tags: N-terminal GST; dsDNA, one strand shown
# Outline: as §1
# [8] = biological target: SPIB (Homo sapiens, UniProt Q01892 1-262); settings: protein: recombinant; tags: N-terminal GST; dsDNA, one strand shown
# SPIB, sequence (Q01892 whole entry): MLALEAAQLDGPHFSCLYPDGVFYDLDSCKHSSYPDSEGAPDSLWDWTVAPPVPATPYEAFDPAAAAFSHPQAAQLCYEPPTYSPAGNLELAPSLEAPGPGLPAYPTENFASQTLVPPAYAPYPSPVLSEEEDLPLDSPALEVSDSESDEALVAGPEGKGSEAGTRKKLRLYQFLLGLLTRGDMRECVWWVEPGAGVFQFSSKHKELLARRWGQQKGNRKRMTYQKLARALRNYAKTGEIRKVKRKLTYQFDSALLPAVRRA
# Outline: as §1
# [9] = biological target: T6, ELK3 (Homo sapiens, UniProt P41970 1-407); settings: protein: recombinant; tags: N-terminal GST; dsDNA, one strand shown
# T6 sequence: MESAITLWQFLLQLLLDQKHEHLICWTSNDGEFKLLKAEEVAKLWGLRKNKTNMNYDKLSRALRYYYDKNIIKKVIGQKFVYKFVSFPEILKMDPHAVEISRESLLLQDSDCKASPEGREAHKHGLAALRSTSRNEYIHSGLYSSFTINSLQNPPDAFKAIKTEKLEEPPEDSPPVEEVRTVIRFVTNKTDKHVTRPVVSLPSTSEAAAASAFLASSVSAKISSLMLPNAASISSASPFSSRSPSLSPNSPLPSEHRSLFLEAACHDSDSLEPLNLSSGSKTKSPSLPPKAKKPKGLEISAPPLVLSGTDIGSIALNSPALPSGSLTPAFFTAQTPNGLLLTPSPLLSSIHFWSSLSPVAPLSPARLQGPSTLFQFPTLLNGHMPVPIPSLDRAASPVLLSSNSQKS
# Outline: as §1
# [10] = biological target: T7, FEV (Homo sapiens, UniProt Q99581 1-238); settings: protein: recombinant; tags: N-terminal GST; dsDNA, one strand shown
# T7 sequence: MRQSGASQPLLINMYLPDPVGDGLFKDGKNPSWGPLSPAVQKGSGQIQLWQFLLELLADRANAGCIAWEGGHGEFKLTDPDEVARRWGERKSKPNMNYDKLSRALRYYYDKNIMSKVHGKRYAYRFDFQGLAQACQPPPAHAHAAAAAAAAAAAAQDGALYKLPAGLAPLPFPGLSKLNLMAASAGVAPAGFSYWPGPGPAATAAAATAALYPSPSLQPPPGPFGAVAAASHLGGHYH
# Outline: as §1
# [11] = biological target: ETV5 (Homo sapiens, UniProt P41161 1-510); settings: protein: recombinant; tags: N-terminal GST; dsDNA, one strand shown
# ETV5, sequence (P41161 whole entry): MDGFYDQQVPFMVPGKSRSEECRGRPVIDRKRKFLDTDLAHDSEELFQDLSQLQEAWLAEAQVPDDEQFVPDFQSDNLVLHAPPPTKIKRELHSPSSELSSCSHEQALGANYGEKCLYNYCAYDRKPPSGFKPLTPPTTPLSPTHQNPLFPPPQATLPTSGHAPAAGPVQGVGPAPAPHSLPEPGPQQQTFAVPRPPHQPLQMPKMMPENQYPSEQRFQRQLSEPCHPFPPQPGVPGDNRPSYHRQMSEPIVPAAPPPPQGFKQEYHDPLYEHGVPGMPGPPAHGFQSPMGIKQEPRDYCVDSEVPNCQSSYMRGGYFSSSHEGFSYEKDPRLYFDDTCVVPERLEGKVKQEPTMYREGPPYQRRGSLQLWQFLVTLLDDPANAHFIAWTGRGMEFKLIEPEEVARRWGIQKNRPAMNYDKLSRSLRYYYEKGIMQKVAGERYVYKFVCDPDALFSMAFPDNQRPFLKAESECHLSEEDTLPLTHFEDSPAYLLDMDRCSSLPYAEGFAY
# Outline: as §1
# [12] = biological target: HSF1 (Homo sapiens, UniProt Q00613 1-529); settings: protein: recombinant; tags: N-terminal GST; chain copies: 3; dsDNA, one strand shown
# HSF1, sequence (Q00613 whole entry): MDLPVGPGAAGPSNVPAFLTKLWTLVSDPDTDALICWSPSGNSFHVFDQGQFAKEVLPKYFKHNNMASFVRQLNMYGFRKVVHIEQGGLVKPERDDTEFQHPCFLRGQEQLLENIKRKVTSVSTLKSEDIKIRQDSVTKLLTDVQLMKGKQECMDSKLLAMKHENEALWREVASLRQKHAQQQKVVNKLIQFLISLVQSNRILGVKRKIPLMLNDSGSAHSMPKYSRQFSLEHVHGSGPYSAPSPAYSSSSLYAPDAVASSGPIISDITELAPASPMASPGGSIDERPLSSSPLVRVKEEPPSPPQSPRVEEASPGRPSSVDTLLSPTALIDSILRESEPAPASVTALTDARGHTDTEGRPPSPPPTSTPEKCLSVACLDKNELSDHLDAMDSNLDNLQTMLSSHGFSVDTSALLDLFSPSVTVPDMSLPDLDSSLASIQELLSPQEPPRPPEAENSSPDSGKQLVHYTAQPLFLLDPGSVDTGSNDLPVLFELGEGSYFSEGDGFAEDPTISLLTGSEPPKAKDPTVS
# Outline: as §1
# [13] = biological target: T8, SPIC (Homo sapiens, UniProt Q8N5J4 1-248); settings: protein: recombinant; tags: N-terminal GST; dsDNA, one strand shown
# T8 sequence: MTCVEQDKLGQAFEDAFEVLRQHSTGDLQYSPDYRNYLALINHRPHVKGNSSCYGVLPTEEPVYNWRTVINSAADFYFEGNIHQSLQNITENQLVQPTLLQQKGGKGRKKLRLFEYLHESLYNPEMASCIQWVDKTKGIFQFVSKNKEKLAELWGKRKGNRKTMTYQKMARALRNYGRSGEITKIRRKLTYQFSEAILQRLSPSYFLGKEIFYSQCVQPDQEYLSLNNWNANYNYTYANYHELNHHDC
# Outline: as §1
# [14] = biological target: ELF4 (Homo sapiens, UniProt Q99607 1-663); settings: protein: recombinant; tags: N-terminal GST; dsDNA, one strand shown
# ELF4, sequence (Q99607 whole entry): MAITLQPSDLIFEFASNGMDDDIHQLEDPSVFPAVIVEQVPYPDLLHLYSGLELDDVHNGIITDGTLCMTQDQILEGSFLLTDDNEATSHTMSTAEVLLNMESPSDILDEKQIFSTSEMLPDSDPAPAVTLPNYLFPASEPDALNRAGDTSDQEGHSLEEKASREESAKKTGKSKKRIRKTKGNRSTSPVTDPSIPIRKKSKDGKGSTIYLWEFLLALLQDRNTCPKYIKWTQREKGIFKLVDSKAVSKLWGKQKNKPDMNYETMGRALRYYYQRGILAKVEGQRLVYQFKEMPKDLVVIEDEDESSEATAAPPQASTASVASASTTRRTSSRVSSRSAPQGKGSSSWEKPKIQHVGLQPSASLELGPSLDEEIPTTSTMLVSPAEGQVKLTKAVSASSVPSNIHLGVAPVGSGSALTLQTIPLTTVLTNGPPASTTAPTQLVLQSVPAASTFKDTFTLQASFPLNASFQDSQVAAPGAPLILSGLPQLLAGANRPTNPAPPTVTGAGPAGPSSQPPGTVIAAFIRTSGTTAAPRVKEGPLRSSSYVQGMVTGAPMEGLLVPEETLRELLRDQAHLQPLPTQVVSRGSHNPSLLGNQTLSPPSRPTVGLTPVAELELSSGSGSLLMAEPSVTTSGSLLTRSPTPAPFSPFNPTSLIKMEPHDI
# Outline: as §1
# [15] = biological target: T9, ELK4 (Homo sapiens, UniProt P28324-2 1-405); settings: protein: recombinant; tags: N-terminal GST; dsDNA, one strand shown
# T9 sequence: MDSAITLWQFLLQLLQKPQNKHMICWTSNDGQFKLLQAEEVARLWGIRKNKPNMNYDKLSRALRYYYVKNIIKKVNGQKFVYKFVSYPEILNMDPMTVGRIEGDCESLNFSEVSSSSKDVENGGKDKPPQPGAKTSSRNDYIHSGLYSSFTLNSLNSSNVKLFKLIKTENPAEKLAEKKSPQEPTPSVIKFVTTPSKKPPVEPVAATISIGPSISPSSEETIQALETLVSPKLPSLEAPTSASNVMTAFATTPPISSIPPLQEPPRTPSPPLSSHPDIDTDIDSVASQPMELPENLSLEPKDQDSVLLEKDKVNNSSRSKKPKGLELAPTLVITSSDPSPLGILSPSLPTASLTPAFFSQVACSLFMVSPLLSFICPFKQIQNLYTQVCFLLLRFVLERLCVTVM
# Outline: as §1
# [16] = biological target: T10, ETV2 (Homo sapiens, UniProt O00321 1-342); settings: protein: recombinant; tags: N-terminal GST; dsDNA, one strand shown
# T10 sequence: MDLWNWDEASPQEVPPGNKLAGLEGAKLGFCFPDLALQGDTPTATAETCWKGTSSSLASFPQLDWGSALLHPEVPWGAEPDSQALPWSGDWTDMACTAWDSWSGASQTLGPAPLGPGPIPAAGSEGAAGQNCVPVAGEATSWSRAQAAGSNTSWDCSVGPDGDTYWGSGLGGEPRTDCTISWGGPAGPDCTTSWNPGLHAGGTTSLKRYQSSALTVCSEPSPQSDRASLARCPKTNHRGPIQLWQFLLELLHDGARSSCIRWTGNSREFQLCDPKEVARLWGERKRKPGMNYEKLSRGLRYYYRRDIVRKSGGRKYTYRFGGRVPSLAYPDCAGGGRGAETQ
# Outline: as §1
# [17] = biological target: T11, ELF3 (Homo sapiens, UniProt P78545 1-371); settings: protein: recombinant; tags: N-terminal GST; dsDNA, one strand shown
# T11 sequence: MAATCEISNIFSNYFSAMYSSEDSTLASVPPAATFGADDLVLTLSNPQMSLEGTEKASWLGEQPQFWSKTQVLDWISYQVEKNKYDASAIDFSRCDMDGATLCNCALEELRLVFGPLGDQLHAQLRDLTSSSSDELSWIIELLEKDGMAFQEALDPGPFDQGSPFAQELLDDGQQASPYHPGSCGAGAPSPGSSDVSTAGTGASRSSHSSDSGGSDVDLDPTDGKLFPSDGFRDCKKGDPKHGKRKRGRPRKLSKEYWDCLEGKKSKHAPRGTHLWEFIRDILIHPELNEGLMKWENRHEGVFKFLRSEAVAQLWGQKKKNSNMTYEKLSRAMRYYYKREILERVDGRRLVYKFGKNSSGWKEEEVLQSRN
# Outline: as §1
# [18] = biological target: CRX (Homo sapiens, UniProt O43186 1-299); settings: protein: recombinant; tags: N-terminal GST; dsDNA, one strand shown
# CRX, sequence (O43186 whole entry): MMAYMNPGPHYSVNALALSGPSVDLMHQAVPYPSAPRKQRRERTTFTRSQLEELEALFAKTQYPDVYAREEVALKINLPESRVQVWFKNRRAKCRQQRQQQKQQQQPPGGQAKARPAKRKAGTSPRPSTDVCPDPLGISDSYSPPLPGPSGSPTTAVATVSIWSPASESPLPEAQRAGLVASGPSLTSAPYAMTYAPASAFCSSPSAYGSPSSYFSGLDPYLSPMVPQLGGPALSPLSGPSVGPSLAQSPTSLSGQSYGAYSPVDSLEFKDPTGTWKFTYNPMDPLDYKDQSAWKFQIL
# Outline: as §1
# [19] = biological target: ETV1 (Homo sapiens, UniProt P50549 1-477); settings: protein: recombinant; tags: N-terminal GST; dsDNA, one strand shown
# ETV1, sequence (P50549 whole entry): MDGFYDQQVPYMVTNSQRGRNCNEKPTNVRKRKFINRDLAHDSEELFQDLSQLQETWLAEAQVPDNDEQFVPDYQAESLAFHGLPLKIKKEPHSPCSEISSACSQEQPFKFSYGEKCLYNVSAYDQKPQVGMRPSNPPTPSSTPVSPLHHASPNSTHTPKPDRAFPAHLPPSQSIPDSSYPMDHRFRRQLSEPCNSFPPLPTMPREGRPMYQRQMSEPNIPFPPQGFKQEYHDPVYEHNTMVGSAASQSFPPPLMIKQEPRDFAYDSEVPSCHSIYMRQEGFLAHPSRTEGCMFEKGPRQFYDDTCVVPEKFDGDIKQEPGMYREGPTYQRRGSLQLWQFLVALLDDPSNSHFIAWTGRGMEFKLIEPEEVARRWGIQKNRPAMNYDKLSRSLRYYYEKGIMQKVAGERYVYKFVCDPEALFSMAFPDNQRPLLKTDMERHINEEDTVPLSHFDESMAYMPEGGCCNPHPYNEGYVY
# Outline: as §1
sequence,measurement,setting,value
CTTATA,binding signal,[1],"1.3 fold enrichment (6-mer frequency, TF over GST control)"
same,binding signal,[2],"1.33 fold enrichment (6-mer frequency, TF over GST control)"
same,binding signal,[3],"1.41 fold enrichment (6-mer frequency, TF over GST control)"
same,binding signal,[4],"1.28 fold enrichment (6-mer frequency, TF over GST control)"
same,binding signal,[5],"1.33 fold enrichment (6-mer frequency, TF over GST control)"
same,binding signal,[6],"1.4 fold enrichment (6-mer frequency, TF over GST control)"
same,binding signal,[7],"1.43 fold enrichment (6-mer frequency, TF over GST control)"
same,binding signal,[8],"1.39 fold enrichment (6-mer frequency, TF over GST control)"
same,binding signal,[9],"1.29 fold enrichment (6-mer frequency, TF over GST control)"
same,binding signal,[10],"1.31 fold enrichment (6-mer frequency, TF over GST control)"
same,binding signal,[11],"1.29 fold enrichment (6-mer frequency, TF over GST control)"
same,binding signal,[12],"1.65 fold enrichment (6-mer frequency, TF over GST control)"
same,binding signal,[13],"1.34 fold enrichment (6-mer frequency, TF over GST control)"
same,binding signal,[14],"1.32 fold enrichment (6-mer frequency, TF over GST control)"
same,binding signal,[15],"1.38 fold enrichment (6-mer frequency, TF over GST control)"
same,binding signal,[16],"1.15 fold enrichment (6-mer frequency, TF over GST control)"
same,binding signal,[17],"1.37 fold enrichment (6-mer frequency, TF over GST control)"
same,binding signal,[18],"2.27 fold enrichment (6-mer frequency, TF over GST control)"
same,binding signal,[19],"1.49 fold enrichment (6-mer frequency, TF over GST control)"
